Measured values: PubChem BioAssay AID1159580 (chemical genetic matrix, 2015)
Several values for one entry are separate records, joined by “and”; a condition that tells them apart may be missing. Equal entries are not always repeated. Hit rate of the full screen: of about 5,500 compounds, about 2,000 (36%) were called active. Not shown: some 18% with an inconclusive outcome. Cut-off read from the data, not from the text of the source: active = normalized growth mostly below about 0.91 (no sharp cut-off); inconclusive = no clear call, values can overlap the other calls; inactive = mostly above about 0.92. The list shows a part of the results.

Assay: chemical genetic growth profiling, strain panel (AID 1159580);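 note: tested at 20 µM; growth read once vehicle control cultures reached saturation at 30 °C; 1 = growth at the plate median or of vehicle wells; lower values mean less growth of the strain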
Details: growth OD

Measured: normalized growth

CCN(CC)CCNC(=O)c1cc(S(C)(=O)=O)ccc1OC
inactive: S. cerevisiae deletion strains, locus YJR066W, strain TOR1, hits give low values 0.947 | S. cerevisiae deletion strains, locus YJR075W, strain HOC1, hits give low values 1.03 and 0.995 | S. cerevisiae deletion strains, locus YKL009W, strain mrt4, hits give low values 1.02 | S. cerevisiae deletion strains, locus YKL068W, hits give low values 1.01 | S. cerevisiae deletion strains, locus YKL085W, strain MDH1 (second series), hits give low values 1.02 | S. cerevisiae deletion strains, locus YKL085W, strain MDH1, hits give low values 1.02 | S. cerevisiae deletion strains, locus YKL160W, strain elf1, hits give low values 0.944 | S. cerevisiae deletion strains, locus YKL190W, strain CNB1, hits give low values 1.01 | S. cerevisiae deletion strains, locus YKR001C, strain vps1, hits give low values 1.01 | S. cerevisiae deletion strains, locus YKR026C, strain gcn3, hits give low values 0.979 | S. cerevisiae deletion strains, locus YKR091W, strain srl3, hits give low values 0.962 | S. cerevisiae deletion strains, locus YLL001W, strain dnm1, hits give low values 0.94 | S. cerevisiae deletion strains, locus YLL026W, hits give low values 0.975 | S. cerevisiae deletion strains, locus YLL041C, strain sdh2, hits give low values 0.972 | S. cerevisiae deletion strains, locus YLR027C, strain aat2, hits give low values 0.963 | S. cerevisiae deletion strains, locus YLR039C, strain RIC1, hits give low values 1.03 | S. cerevisiae deletion strains, locus YLR058C, strain SHM2, hits give low values 1.01 | S. cerevisiae deletion strains, locus YLR102C, strain apc9, hits give low values 1.01 | S. cerevisiae deletion strains, locus YLR113W, strain HOG1, hits give low values 0.984 | S. cerevisiae deletion strains, locus YLR221C, strain rsa3, hits give low values 0.948 | S. cerevisiae deletion strains, locus YLR258W, strain gsy2, hits give low values 0.981 | S. cerevisiae deletion strains, locus YLR262C, strain YPT6 (second series), hits give low values 0.976 | S. cerevisiae deletion strains, locus YLR262C, strain YPT6, hits give low values 1.06 | S. cerevisiae deletion strains, locus YLR268W, strain sec22, hits give low values 1.02 | S. cerevisiae deletion strains, locus YLR320W, strain mms22, hits give low values 0.941 | S. cerevisiae deletion strains, locus YLR330W, strain CHS5, hits give low values 1.01 | S. cerevisiae deletion strains, locus YLR342W, strain FKS1 (second series), hits give low values 1.02 | S. cerevisiae deletion strains, locus YLR342W, strain FKS1, hits give low values 0.963 | S. cerevisiae deletion strains, locus YLR357W, strain rsc2, hits give low values 0.927 | S. cerevisiae deletion strains, locus YLR370C, strain arc18, hits give low values 0.969 | S. cerevisiae deletion strains, locus YLR371W, strain rom2, hits give low values 1.01 | S. cerevisiae deletion strains, locus YLR384C, strain iki3, hits give low values 0.971 | S. cerevisiae deletion strains, locus YLR418C, strain cdc73, hits give low values 1.04 | S. cerevisiae deletion strains, locus YML016C, strain PPZ1, hits give low values 1.01 | S. cerevisiae deletion strains, locus YML032C, strain rad52, hits give low values 1.01 | S. cerevisiae deletion strains, locus YML120C, strain ndi1, hits give low values 0.944 | S. cerevisiae deletion strains, locus YML124C, strain tub3, hits give low values 1.01 | S. cerevisiae deletion strains, locus YMR058W, strain fet3, hits give low values 0.969 | S. cerevisiae deletion strains, locus YMR078C, strain ctf18, hits give low values 1.01 | S. cerevisiae deletion strains, locus YMR125W, strain sto1, hits give low values 0.963 | S. cerevisiae deletion strains, locus YMR129W, hits give low values 0.974 | S. cerevisiae deletion strains, locus YMR205C, strain PFK2, hits give low values 0.941 | S. cerevisiae deletion strains, locus YMR223W, strain ubp8, hits give low values 1.03 | S. cerevisiae deletion strains, locus YMR231W, strain pep5, hits give low values 0.973 | S. cerevisiae deletion strains, locus YMR263W, strain SAP30, hits give low values 1 | S. cerevisiae deletion strains, locus YMR307W, strain GAS1, hits give low values 1.06 and 0.987 | S. cerevisiae deletion strains, locus YNL067W, strain RPL9B, hits give low values 1 | S. cerevisiae deletion strains, locus YNL071W, strain lat1, hits give low values 0.975 | S. cerevisiae deletion strains, locus YNL128W, strain TEP1, hits give low values 1.02 | S. cerevisiae deletion strains, locus YNL153C, strain GIM3, hits give low values 1.02 | S. cerevisiae deletion strains, locus YNL175C, strain NOP13, hits give low values 1.01 | S. cerevisiae deletion strains, locus YNL183C, strain NPR1, hits give low values 0.921 | S. cerevisiae deletion strains, locus YNL197C, strain WHI3, hits give low values 1.03 | S. cerevisiae deletion strains, locus YNL209W, strain ssb2, hits give low values 0.972 | S. cerevisiae deletion strains, locus YNL224C, strain SQS1, hits give low values 1 | S. cerevisiae deletion strains, locus YNL233W, strain BNI4, hits give low values 1 | S. cerevisiae deletion strains, locus YNL248C, strain rpa49, hits give low values 0.971 | S. cerevisiae deletion strains, locus YNL250W, strain rad50, hits give low values 1.04 | S. cerevisiae deletion strains, locus YNL271C, strain bni1, hits give low values 1 | S. cerevisiae deletion strains, locus YNL298W, strain CLA4, hits give low values 1.01 | S. cerevisiae deletion strains, locus YNL307C, strain MCK1, hits give low values 1.02 | S. cerevisiae deletion strains, locus YNL322C, strain KRE1 (second series), hits give low values 0.956 | S. cerevisiae deletion strains, locus YNL322C, strain KRE1, hits give low values 0.961 | S. cerevisiae deletion strains, locus YNR049C, strain mso1, hits give low values 0.96 | S. cerevisiae deletion strains, locus YNR052C, strain pop2, hits give low values 1.01 | S. cerevisiae deletion strains, locus YOL006C, strain TOP1, hits give low values 1.01 | S. cerevisiae deletion strains, locus YOL012C, strain htz1 0.994 | S. cerevisiae deletion strains, locus YOL147C, strain pex11, hits give low values 1.01 | S. cerevisiae deletion strains, locus YOR001W, strain rrp6, hits give low values 0.968 | S. cerevisiae deletion strains, locus YOR061W, strain CKA2, hits give low values 1.01 | S. cerevisiae deletion strains, locus YOR069W, strain VPS5, hits give low values 1.01 | S. cerevisiae deletion strains, locus YOR070C, strain gyp1, hits give low values 0.98 | S. cerevisiae deletion strains, locus YOR080W, strain dia2, hits give low values 0.959 | S. cerevisiae deletion strains, locus YOR083W, strain WHI5 (second series), hits give low values 1 | S. cerevisiae deletion strains, locus YOR083W, strain WHI5, hits give low values 0.94 | S. cerevisiae deletion strains, locus YOR106W, strain vam3, hits give low values 0.939 | S. cerevisiae deletion strains, locus YOR136W, strain idh2, hits give low values 1.01 | S. cerevisiae deletion strains, locus YOR144C, strain elg1, hits give low values 1.01 | S. cerevisiae deletion strains, locus YOR184W, strain ser1, hits give low values 1.01 | S. cerevisiae deletion strains, locus YOR231W, strain MKK1, hits give low values 0.978 | S. cerevisiae deletion strains, locus YOR265W, strain rbl2, hits give low values 0.979 | S. cerevisiae deletion strains, locus YOR270C, strain vph1, hits give low values 0.933 | S. cerevisiae deletion strains, locus YOR290C, strain snf2, hits give low values 0.928 | S. cerevisiae deletion strains, locus YOR316C, strain cot1, hits give low values 1.01 | S. cerevisiae deletion strains, locus YPL051W, strain arl3, hits give low values 1 | S. cerevisiae deletion strains, locus YPL055C, strain LGE1, hits give low values 0.983 and 0.98 | S. cerevisiae deletion strains, locus YPL078C, strain atp4, hits give low values 0.962 | S. cerevisiae deletion strains, locus YPL106C, strain sse1, hits give low values 0.931 | S. cerevisiae deletion strains, locus YPL240C, strain hsp82, hits give low values 0.988 | S. cerevisiae deletion strains, locus YPL256C, strain CLN2, hits give low values 0.981 | S. cerevisiae deletion strains, locus YPR119W, strain clb2, hits give low values 1 | S. cerevisiae deletion strains, locus YPR141C, strain kar3, hits give low values 1.01 | S. cerevisiae deletion strains, locus YPR163C, strain tif3, hits give low values 1.01 | S. cerevisiae deletion strains, locus YPR167C, strain met16, hits give low values 1.01 | S. cerevisiae deletion strains, strain wtn01, hits give low values 1.01 | S. cerevisiae strains, strain wild type, hits give low values 1.01
